Reference: the supplement of paper PMC10981050
“And” between values parts separate entries of the source, which are not always exact repeats. Equal values may be shown once. Where a name gives a salt, the structure may show the parent alone.

Experiments:
Assay in all cases: cell viability relative to vehicle control; higher = less cytotoxic
Conditions in all cases: 10 µM
[1] = system: K562
Outline: (§1)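 CRISPR-edited mutant clones and isogenic wild-type clones from four leukaemia lines were screened against Selleck bioactive, kinase and epigenetic probe libraries, with identity-inconsistent compounds excluded. Each compound was acoustically dispensed at a single 10 µM dose into 384-well plates holding 2000 cells in 50 µL medium per well. After 48 h the supernatant was removed and CellTiter-Glo luminescence was read. Viability was expressed as percent of the on-plate vehicle control and analysed in Genedata Screener.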

[2] = system: MARIMO
Outline: as §1

[3] = system: MOLM14
Outline: as §1

[4] = system: OCI-AML2
Outline: as §1

Structure (SMILES) | cell viability ([1]; SRSF2 genotype: SRSF2 P95H/wt) | cell viability ([1]; SRSF2 genotype: SRSF2 wt/wt) [%] | cell viability ([2]; SRSF2 genotype: SRSF2 P95H/wt) [%] | cell viability ([2]; SRSF2 genotype: SRSF2 wt/wt) [%] | cell viability ([3]; SRSF2 genotype: SRSF2 P95H/wt) [%] | cell viability ([3]; SRSF2 genotype: SRSF2 wt/wt) [%] | cell viability ([4]; SRSF2 genotype: P95H/wt) [%] | cell viability ([4]; SRSF2 genotype: wt/wt) [%]
C[C@H]1CC[C@@H]2N(C1)C[C@H]1[C@@H]3C[C@H]4[C@@H](CC(=O)[C@H]5C[C@@H](O)CC[C@@]54C)[C@@H]3CC[C@H]1[C@]2(C)O [Imperialine] | 112% and 97.8% | 109 | 103 | 101 | 105 | 106 | 101 | 107
C[C@@]12N[C@@H](Cc3ccccc31)c1ccccc12 [(-)-MK 801 maleate] | 105% and 106% | 108 | 101 | 100 | 100 | 112 | 98.3 | 90.7
Cc1sc2c(c1C)C(c1ccc(Cl)cc1)=N[C@@H](CC(=O)Nc1ccc(O)cc1)c1nnc(C)n1-2 | 60.9% and 68.8% | 71.9 | 27.3 | 35.8 | 18 | 14.1 | 17.7 | 32.3
C=C1CC[C@H]2[C@@H](C=C(C)C(=O)[C@@]3(O)C[C@H](C)[C@H](O)[C@@H]3[C@H]1O)C2(C)C [Lathyrol] | 94.9% and 95.9% | 96.9 | 92.5 | 102 | 97.1 | 96.8 | 105 | 99
NCCc1ccccc1 [2-Phenylethylamine hydrochloride] | 105% and 104% | 104 | 103 | 105 | 104 | 106 | 112 | 117
COC(=O)c1ccccc1C(=O)OC [Dimethyl phthalate] | 86.9% and 85.8% | 84 | 85.6 | 93.4 | 87.5 | 85.8 | 89.5 | 80.7
CC1=C[C@@H]2C(=O)[C@]3(C=C(C)[C@H](O)[C@@]3(O)[C@@H]1O)[C@H](C)C[C@@H]1[C@H]2C1(C)C [20-Deoxyingenol] | 79.4% and 65.6% | 65.1 | 76.2 | 100 | 39.8 | 14.8 | 18.2 | 52
C[C@]12CCC(=O)C(O)=C1CC[C@@H]1[C@@H]2CC[C@]2(C)C(=O)CC[C@@H]12 [Formestane] | 96.6% and 94.4% | 102 | 93.2 | 107 | 107 | 103 | 104 | 112
CC(C)N(CCNC(=O)CN1CCCC1=O)C(C)C [Pramiracetam] | 96.6% and 106% | 104 | 98.4 | 111 | 107 | 102 | 98.1 | 105
COc1ccc(/C=C/c2cc(OC)cc(OC)c2)cc1 [3,4',5-Trimethoxy-trans-stilbene] | 26.9% and 46.4% | 39.7 | 47.5 | 35.7 | 15.3 | 6.3 | 38.2 | 36.4
CC(=O)O[C@H]1CC[C@H]2[C@@H]3CCC4=CC(=O)CCC4=C3C=C[C@]12C [Trenbolone acetate] | 98.4% and 111% | 98.9 | 87.2 | 96 | 83 | 102 | 114 | 101
O=c1[nH]c2ccccc2o1 [2-Benzoxazolinone] | 100% and 89.3% | 96.7 | 97.2 | 102 | 98.4 | 104 | 91.5 | 94.2
CCC12C=CCN3CC[C@@]4(c5ccc(OC)cc5N(C)[C@H]4[C@@](O)(C(=O)OC)[C@@H]1OC(C)=O)[C@@H]32 (stereo not given in full) [Vindoline] | 96.8% and 99.8% | 99.4 | 101 | 107 | 105 | 105 | 103 | 116
COC1=C[C@]23CCCN2CCc2cc4c(cc2[C@@H]3[C@@H]1O)OCO4 [Cephalotaxine] | 91.4% and 93.8% | 93.5 | 91 | 93.2 | 96.1 | 96.5 | 90.8 | 91.4
COc1ccc(C[C@H]2NC[C@H](O)[C@H]2OC(C)=O)cc1 [Anisomycin] | 4.09% and 9.55% | 7.54 | 13.6 | 6.74 | 0.46 | 0.44 | 3.57 | 10.5
CCN(Cc1ccc(Cl)nc1)/C(=C/[N+](=O)[O-])NC [Nitenpyram] | 98.8% and 88.3% | 99.9 | 94.5 | 99 | 97.7 | 98.6 | 95.2 | 99.8
CC[C@H]1[C@@H]2C[C@H]3[C@@H]4N(C)c5ccccc5[C@]45C[C@@H]([C@@H]2[C@H]5O)N3[C@@H]1O [Ajmaline] | 95.7% and 94% | 98.5 | 90.6 | 96.2 | 94.6 | 98.4 | 93.9 | 97.9
COc1cc(C)[nH]c(=O)c1CNC(=O)c1c(C)n([C@H](C)C2CCOCC2)c2ccccc12 | 111% and 102% | 94.9 | 106 | 118 | 103 | 101 | 106 | 104
O=C1CCC[C@@H]2[C@H]3CCCN4CCC[C@@H](CN12)[C@@H]34 [Matrine ((+)-Matrine)] | 94.4% and 112% | 102 | 107 | 110 | 105 | 106 | 106 | 103
O=C(O[C@H]1C[C@H]2CC[C@@H](C1)[N+]21CCCC1)C(O)(c1ccccc1)c1ccccc1 [Trospium chloride (Sanctura)] | 98.8% and 100% | 95.7 | 101 | 102 | 99.4 | 102 | 102 | 102
COCC1(CO)C(=O)C2CCN1CC2 (stereo not given) | 35.9% and 43.5% | 63.5 | 65.3 | 57.5 | 9.18 | 3.69 | 14.8 | 15.9

Structure (SMILES) | cell viability ([1]; SRSF2 genotype: SRSF2 P95H/wt) | cell viability ([1]; SRSF2 genotype: SRSF2 wt/wt) [%] | cell viability ([2]; SRSF2 genotype: SRSF2 P95H/wt) [%] | cell viability ([2]; SRSF2 genotype: SRSF2 wt/wt) [%] | cell viability ([3]; SRSF2 genotype: SRSF2 P95H/wt) [%] | cell viability ([3]; SRSF2 genotype: SRSF2 wt/wt) [%] | cell viability ([4]; SRSF2 genotype: P95H/wt) [%] | cell viability ([4]; SRSF2 genotype: wt/wt) [%]
CC(C)=CCCC(C)(O)C1CCC2(C)C1C(O)CC1C3(C)CCC(O)C(C)(C)C3C(OC3OC(CO)C(O)C(O)C3O)CC12C [(20R)-Ginsenoside Rh1] | 101% and 98.6% | 103 | 111 | 98.8 | 115 | 107 | 107 | 108
ClCCN(Cc1ccccc1)Cc1ccccc1 [Dibenamine Hydrochloride] | 103% and 95.7% | 91.5 | 94.9 | 104 | 94.8 | 103 | 83.5 | 89.3
CN(C)CCc1ccc(O)cc1 [Hordenine] | 104% and 106% | 103 | 108 | 106 | 101 | 109 | 107 | 94.8
C[C@]12C=CC(=O)C=C1CC[C@@H]1[C@@H]2CC[C@@]2(C)[C@H]1CC[C@]2(C)O [Methandrostenolone] | 102% and 107% | 102 | 103 | 105 | 103 | 110 | 115 | 104
c1cc2c(cc1[C@H]1OC[C@H]3[C@@H]1CO[C@@H]3c1ccc3c(c1)OCO3)OCO2 [Sesamin (Fagarol)] | 92.3% and 97.8% | 97.3 | 94.2 | 111 | 98.8 | 105 | 100 | 102
Cn1c(COP(=O)(NCCBr)NCCBr)cnc1[N+](=O)[O-] | 102% and 109% | 103 | 39.3 | 56 | 29.1 | 12.8 | 29.4 | 40.1
COc1cc(C2OCC3C(c4cc(OC)c(OC5OC(CO)C(O)C(O)C5O)c(OC)c4)OCC23)cc(OC)c1OC1OC(CO)C(O)C(O)C1O (stereo not given) [Eleutheroside E] | 104% and 98.2% | 101 | 97.3 | 97.9 | 98.5 | 107 | 102 | 112
COc1cc2c(cc1O)CC1NCCc3cc(OC)c(O)c-2c31 (stereo not given) [Norisoboldine] | 108% and 103% | 105 | 93.1 | 90.2 | 99.3 | 103 | 103 | 99.1
COc1cc(-n2c(=S)[nH]c3ccccc3c2=O)c(Cl)cc1Cl [Mdivi-1] | 91.9% and 96.6% | 94.2 | 90.7 | 95.2 | 91 | 102 | 109 | 116
Fc1cc(F)c2c(c1)[C@H]1C=CC[C@H]1C(c1cccnc1)N2 (stereo not given in full) [Golgicide A] | 25.9% and 36.2% | 32.3 | 14.1 | 27.5 | 46.3 | 68.2 | 12.2 | 22.5
CC(C)OC(=O)[C@H](C)N[P@](=O)(CO[C@H](C)Cn1cnc2c(N)ncnc21)Oc1ccccc1 [Tenofovir Alafenamide (GS-7340)] | 100% and 106% | 97.3 | 93.8 | 91.2 | 87 | 90.6 | 31.5 | 53.6
CN1C(=O)CCS(=O)(=O)C1c1ccc(Cl)cc1 (stereo not given) [Chlormezanone (Trancopal)] | 102% and 101% | 93.5 | 97 | 96.7 | 93.1 | 97.2 | 94.1 | 95.6
CCCCCCC[n+]1ccc(-c2cc[n+](CCCCCCC)cc2)cc1 [DHBP dibromide] | 51.7% and 49.9% | 56.3 | 71 | 76.1 | 53.9 | 76.4 | 51.8 | 52.4
CC(=O)Nc1ccc(Cc2ccc(NC(C)=O)cc2)cc1 | 104% and 107% | 107 | 105 | 106 | 106 | 104 | 104 | 113
C[C@@H]1CCC=C2C(=O)C[C@H]3OOC(C)(C)[C@H]3[C@]21C [Nardosinone] | 85.3% and 82.5% | 83.5 | 84.7 | 92.8 | 89.8 | 91.4 | 92.9 | 102
Cl[TeH]1(Cl)(Cl)OCCO1.N | 86.8% and 76.3% | 75 | 78 | 83.5 | 71.3 | 74.3 | 76.1 | 84.1
C[C@]12CC[C@H]3[C@@H](CC[C@@]45O[C@@H]4C(O)=C(C#N)C[C@]35C)[C@@H]1CC[C@@H]2O [Trilostane] | 92.4% and 94.7% | 97.6 | 87.4 | 92.5 | 95.4 | 102 | 123 | 118
CC(C)=CCCC(C)(O)C1CCC2(C)C1C(O)CC1C3(C)CCC(O)C(C)(C)C3C(OC3OC(CO)C(O)C(O)C3O)CC12C [20(S)-Ginsenoside Rh1] | 103% and 105% | 101 | 106 | 110 | 102 | 106 | 107 | 115
CN1CCc2cc3c(cc2C1C1OC(=O)c2c1ccc1c2OCO1)OCO3 (single isomer, unassigned; (+)) [(+)-Bicuculline] | 102% and 97.1% | 96.5 | 97.6 | 106 | 99.2 | 99.5 | 93.9 | 96.7
O=C1C=CC[C@@H]2[C@H]3CCCN4CCC[C@@H](CN12)[C@@H]34 [Sophocarpine] | 103% and 107% | 102 | 108 | 111 | 106 | 106 | 98.4 | 108
CCOc1ccccc1-n1c(C(C)N2CCN(C(=O)COc3ccc(Cl)cc3)CC2)nc2ccccc2c1=O (stereo not given) [Erastin] |  | 63 | 21.1 | 38.8 | 6.91 | 3.65 | 0.65 | 12.4
